From PubChem BioAssay (Tox21)
Calls of active or inactive are those of the source. The call rests on the fitted dose curve; in most records, active means well fitted curve in the direction sought with a large enough effect in the repeat runs; inconclusive means weak or mixed curves; inactive means flat fitted curve, though single readings scatter.

Test: qHTS assay to test for compound auto fluorescence at 590 nm (red) in HepG2 cells (AID 720674)
Settings: HepG2 autofluorescence, red 540/590 nm, 1 h; series mostly up to 91.3 µM; fluorescence, relative to Rose Bengal: at the top concentration
Procedure, shortened: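 Compound auto-fluorescence is scored relative to Rose Bengal sodium, measured at 540/590 nm in live HepG2 cultures after 1 hr compound contact (37 C, 5% CO2).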
On the % scale 0 is the no-effect control and ±100 the full control effect.

Row | Structure (SMILES) | fluorescence, relative to Rose Bengal | outcome
1 | CCc1ccc(C)cc1 | -0.0887% (inactive) | 
2 | Cc1ccc(Cl)cc1N | -0.0749% [at 95.7 µM] (inactive) | 
3 | Cc1ccc(NC(=O)N(C)C)cc1NC(=O)N(C)C | 0.0339% (inactive) | 
4 | CC(C)(C)S | 0.0454% [at 95.7 µM] (inactive) | 
5 | O=P(O)(O)Oc1ccccc1 | 0.0379% (inactive) | 
6 | COc1ccc(-c2cc(C(F)F)nn2-c2ccc(S(N)(=O)=O)cc2)cc1F | -0.241% [at 46 µM] (inactive) | 
7 | CCO[Si](C)(CCCOCC1CO1)OCC (stereo not drawn) | 0.202% (inactive) | 
8 | CNS(=O)(=O)c1cc(C(=O)N2CCC(CCN3C4CCC3CC(n3c(C)nc5ccccc53)C4)(c3cccc(F)c3)CC2)c(Cl)cc1F (stereo not drawn) | 0.0555% (inactive) | 
9 | Cc1c[nH]c2ccccc12 | 0.346% [at 46 µM] (inactive) | 
10 | O=C1OC[C@H](Cc2cccc(O)c2)[C@H]1Cc1cccc(O)c1 | 0.0523% [at 46 µM] (inactive) | 
11 | Nc1nc(-c2ccc([N+](=O)[O-])cc2)cs1 | -0.163% (inactive) | 
12 | COC(OC)OC | -0.359% (inactive) | 
13 | CC(C)COC(=O)COc1cc(Cl)c(Cl)cc1Cl | -0.0857% (inactive) | 
14 | Cc1ccc(N(CCO)CCO)cc1 | 0.0159% (inactive) | 
15 | Nc1nc2ccc(OC(F)(F)F)cc2s1 | -0.0575% [at 46 µM] (inactive) | 
16 | C[C@@H]1C[C@H]2[C@@H]3CCC4=CC(=O)C=C[C@]4(C)[C@@]3(F)[C@@H](O)C[C@]2(C)[C@@]1(O)C(=O)COP(=O)(O)O |  | inactive
17 | COC(=O)c1sccc1S(N)(=O)=O | -0.008% (inactive) | 
18 | COC(=O)CC(C(C)=O)C(=O)OC (stereo not drawn) | -0.156% (inactive) | 
19 | Cc1c(C2(c3cc(Br)c(O)c(Br)c3C)OS(=O)(=O)c3ccccc32)cc(Br)c(O)c1Br | -0.142% (inactive) | 
20 | SCCc1cnccn1 | 0.201% (inactive) | 
21 | CN(C)CC/C=C1\c2ccccc2Sc2ccc(Cl)cc21 | -0.0797% [at 46 µM] (inactive) | 
22 | CC(=O)OCC(C)C | -0.115% (inactive) | 
23 | O=[N+]([O-])C1(Br)COCOC1 | 0.292% (inactive) | 
